Measured values as given in ChEMBL document CHEMBL4513216, “Probing the Open Global Health Chemical Diversity Library for Multistage-Active Starting Points for Next-Generation Antimalarials” (ACS Infect Dis, 2020).
In all, about 69,000 compounds went through this assay and about 8,600 (12%) showed an effect of 50% or more. For the sample, strong results were picked, then their nearest neighbours and some compounds at random.

The molecules below were run on Plasmodium berghei (assay: Screen against P. berghei liver stage (PbLuc), transformed with Luciferase, at 10uM). Conditions: tested at 10 uM.
Assay type: functional, HepG2
Work on COCCOCC(=O)N1C[C@@H]2CC[C@H](Oc3ccccc3)[C@@H]2C1 yielded an INHIBITION of 7.52%.
CC(C)S(=O)(=O)N1CCC(c2cc3n(n2)[C@@H](C(F)(F)F)C[C@@H](C)N3)CC1 was tested, and the INHIBITION was 48.4%.
N#Cc1cccc(N2CCCC3(C2)CN(c2ncccn2)CCO3)n1 (centres undefined) showed an INHIBITION of 42.3%.
Molecule CCNc1ccnc(NCc2cn3nc(C)sc3n2)n1 has an INHIBITION of -49.3%.
For O=C(NCCNc1ncccn1)C1CCCC1, the INHIBITION was 26.4%.
In the case of COCCCN1C(=O)CC[C@H]2CN(c3cnc4ccccc4n3)CC[C@H]21, the INHIBITION is reported as 28.5%.
Molecule O=C(N[C@@H]1CN(Cc2ccc(F)cc2)C[C@H]1O)c1cscn1 has an INHIBITION of 10%.
With Cn1nc2c(cc1=O)CN(c1ncnc3sccc13)CC2 the INHIBITION was 42.3%.
CCC(=O)N1CCC(NC(=O)c2cccc(-n3ccnc3)c2)C1 (centres undefined) gave an INHIBITION of 2.43%.
With Cc1ccc(-c2cc(C(=O)NCCCc3csc(N)n3)[nH]n2)o1 the INHIBITION was 64.6%.
With Cc1cccc(C(=O)N2C[C@@H]3CC[C@H]2CN(S(=O)(=O)N(C)C)C3)n1 the INHIBITION was 18.2%.
Molecule COCCO[C@H]1CCN(c2cc(OC)ncn2)[C@H]1Cc1ccncc1 has an INHIBITION of -39.2%.
Molecule Nc1nc2c(c(NCc3ccncc3)n1)CCCC2 has an INHIBITION of -68.2%.
CC1(C)COCCN1C(=O)Cc1cc(Cl)c2c(c1)OCCO2 was tested, and the INHIBITION was -117%.
With O=C(c1ccc(=O)[nH]c1)N1CCc2c(nc(-c3cccnc3)[nH]c2=O)C1 the INHIBITION was 61.8%.
Molecule COCC1Cn2nnc(-c3cnn(C)c3)c2CN1Cc1ccc(C)o1 (centres undefined) has an INHIBITION of -1.12%.
CN(Cc1ccco1)[C@@H]1CN(Cc2cccnc2)[C@@H]2CCCO[C@H]12 showed an INHIBITION of 55.5%.
Cc1nc(CC(=O)NCc2csc(N3CCCC3)n2)cs1 gave an INHIBITION of 70.3%.
With N#CCCN(CC1CCCO1)C(=O)c1ccc(C#N)cc1 (centres undefined) the INHIBITION was -5.31%.
Work on Fc1ccc2[nH]c(C3CCCN3Cc3c[nH]cn3)nc2c1 (centres undefined) yielded an INHIBITION of 42.6%.
In the case of Cc1cc(NC(=O)CNCc2csc(-c3ncccn3)n2)ccc1Cl, the INHIBITION is reported as 18%.
For CN(CC(=O)NC1(C)CCS(=O)(=O)C1)Cc1ccc(F)c(F)c1 (centres undefined), the INHIBITION was 27.6%.
Work on Cc1ncsc1CNc1cccc(OCCN2CCCC2)c1 yielded an INHIBITION of 48.5%.
Cn1cc(C2CC(=O)NC23CCN(Cc2ccncc2)CC3)cn1 (centres undefined) was tested, and the INHIBITION was -16.2%.
In the case of CC[C@@H](C)[C@@H](N)C(=O)Nc1cccc(-c2cnc(N(C)CCO)nc2)c1, the INHIBITION is reported as 8.53%.
With COc1cc(CNCc2ccnc(N3CCCC3)c2)cc(OC)c1 the INHIBITION was 59.6%.
CC(CN1CCCCCC1)NCc1cc(-c2ccco2)on1 (centres undefined) was tested, and the INHIBITION was 59.5%.
For CCc1nc(CN(C)C2CCN(Cc3ccc(Cl)s3)C2)no1 (centres undefined), the INHIBITION was 36.4%.
With O=C(N1CCCCC1)N1CCN(CC(O)c2ccc(F)cc2)CC1 (centres undefined) the INHIBITION was 9.25%.
COCC(=O)N1CCC(c2ccc(OC)cc2)C1 (centres undefined) was tested, and the INHIBITION was 23.6%.
With Cc1ccc(NC2CCN(C(=O)c3cc4c(s3)CCC4)CC2)nn1 the INHIBITION was -11.4%.
O=C(C1CC1)N1CCc2ccccc2C12CCNCC2 was tested, and the INHIBITION was 55.4%.
COCCN1C(=O)CC[C@@H]2[C@H]1CCN2C(=O)C1CCOCC1 showed an INHIBITION of 52.3%.
In the case of CN(C)c1ccc(CNCc2cnc(N3CCOCC3)nc2)cn1, the INHIBITION is reported as 12.6%.
CC(=O)N1CCCN(C(=O)NCCCn2cncn2)CC1 showed an INHIBITION of -10.895%.
Cc1nn(C)c2c(=O)n(Cc3ccc(F)cc3)nnc12 showed an INHIBITION of -10.77%.
Work on CC(=O)N1CCCC1c1nnn2cc(-c3ccncc3)ccc12 (centres undefined) yielded an INHIBITION of 61.9%.
With CCCC(=O)N1CCC(c2nc(O)c3c(n2)CCN(C2CCCC2)C3)C1 (centres undefined) the INHIBITION was 17.1%.
For O=C(CCOc1ccccc1Cl)N1CCN(c2cnccn2)CC1, the INHIBITION was -33.7%.
In the case of CC(=O)N1CCN(C(=O)c2sc(-c3ccccc3F)nc2C)CC1, the INHIBITION is reported as -10.8%.
Work on Cc1nc(CN2C(=O)C[C@@H]3[C@@H]2CCN3S(=O)(=O)C2CC2)cs1 yielded an INHIBITION of -64.1%.
CCc1cnc(CCNC(=O)N2CCCC(c3ncc[nH]3)C2)s1 (centres undefined) gave an INHIBITION of 52.6%.
In the case of N#Cc1cnc2ccccc2c1N1CCN(C(=O)C2CCC2)CC1, the INHIBITION is reported as 90.6%.
Cc1ccnc(C2COCCN2C)n1 (centres undefined) gave an INHIBITION of 8.905%.
Fc1cccnc1Oc1cc(F)c(CN2CCCC2)c(Cl)c1 was tested, and the INHIBITION was 60.9%.
For CCOC(=O)C1(O)CCN(C(=O)Nc2cccc(CC)c2)CC1, the INHIBITION was -41.8%.
CC(C)NC(=O)N1CCN(C(=O)C2CCOCC2)CC2(CNC(=O)C2)C1 (centres undefined) was tested, and the INHIBITION was 1.9%.
Cc1ccc(C2(O)CCN(Cc3nc(C)n4ccccc34)CC2)nc1 gave an INHIBITION of 26.1%.
Cc1cc2c(N)nc(=O)n(CC(=O)Nc3cccc(Cl)c3)c2s1 showed an INHIBITION of 76.9%.
In the case of CCn1cnnc1CNC(=O)c1ccc(Cl)cc1I, the INHIBITION is reported as 44.1%.
CC(=O)N1CCCC1c1nc(C)no1 (centres undefined) was tested, and the INHIBITION was 7.05%.
In the case of c1ccc(Cn2cc(CNc3ncnc4c3CCNCC4)cn2)cc1, the INHIBITION is reported as 23.6%.
For Cn1c(CO)nnc1SCc1c(F)cccc1Br, the INHIBITION was 15.5%.
CC(NC1CCN(CCS(C)(=O)=O)CC1)c1cnn(C(C)C)c1 (centres undefined) was tested, and the INHIBITION was -5.22%.
With Cc1ccccc1C1(C(=O)NCCN(C)C)CCOCC1 the INHIBITION was 18.9665%.
CNc1ncccc1CN1CCC1c1cc(N)nc(C)n1 (centres undefined) gave an INHIBITION of 10.9%.
COc1cc2c(cc1CNCc1cccnc1OC)OC(C)C2 (centres undefined) gave an INHIBITION of 60.2%.
CC(C)OCCCNC(=O)CS(=O)(=O)Cc1ccc(Cl)cc1 showed an INHIBITION of 9.64%.
For OC(CNc1ccc(Cl)cn1)CN1CCOCC1 (centres undefined), the INHIBITION was -58.5%.
NC(=O)CN1CCCN(C(=O)Cc2ccc(F)cc2)CC1 was tested, and the INHIBITION was 5.03%.
CS(=O)(=O)NC1CCN(c2cccc(F)c2C#N)CC1 was tested, and the INHIBITION was -12.1%.
In the case of COc1ccc(S(=O)(=O)Nc2cnc(N(C)C)nc2)cc1, the INHIBITION is reported as 40.6%.
For CN(Cc1cn2c(n1)CN(Cc1ccc(F)cc1)CC2)Cc1ccco1, the INHIBITION was 59%.
For Cc1noc(C)c1CN1Cc2cn(C)nc2C(COCC2CC2)C1 (centres undefined), the INHIBITION was 48.6%.
With Oc1ccc(-c2c(-c3ccccc3)ncn2C[C@H]2CCCN2)cc1 the INHIBITION was -9.17%.
Work on CCOCCCNC(=O)c1cn(CC)nc1C yielded an INHIBITION of 11.8%.
CN1C(=O)CC(c2cnn(C)c2)C12CCN(C(=O)c1ccncc1)CC2 (centres undefined) showed an INHIBITION of 42.7%.
Work on NC(=O)COc1cccc(C(=O)N2CCCC(n3cccn3)C2)c1 (centres undefined) yielded an INHIBITION of 20.1%.
In the case of Cc1cccc2ncn(C(C)Cn3cccn3)c(=O)c12 (centres undefined), the INHIBITION is reported as 31.7%.
For Cc1cccc(C(=O)N(CC(=O)O)CC(C)C)c1, the INHIBITION was 28.1%.
In the case of Cc1oc(-c2nc(C#N)c(NC3CC3)o2)cc1S(=O)(=O)N1CCCC1, the INHIBITION is reported as 25.8%.
For COCc1nc(-c2ccnc(N3CCNCC3)n2)no1, the INHIBITION was 38.3%.
In the case of Fc1cccc(F)c1Cn1c(C2CCCNC2)cc2cccnc21 (centres undefined), the INHIBITION is reported as 30.74%.
Molecule O=C(NCc1ccc2c(c1)OCO2)c1ccc(N2CCCCC2)nn1 has an INHIBITION of 33.4%.
